C diff growth: C. difficile growth inhibitors, primary screen, HTS; AID 1259249, 2017; 86,000 tested, 0.25% active; growth activity, negative = inhibition, % at 16 µg/mL (by protocol); Clostridium difficile clinical isolate growth, OD600, 24 h; stronger effect = lower value;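 active = mean growth activity at or below -80% and every replicate also at or below -80%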;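 note: 0% = DMSO wells and -100% = levofloxacin 16 µg/mL wells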
Pf Dd2 inh: P. falciparum Dd2 growth inhibitors, primary screen, SYBR Green fluorescence, single dose replicates. 72 h; stronger effect = lower value. activity change, % at 10 µM. 94,000 tested, 2.3% active; in the data active = activity change below about -80%
An asterisk follows results filed as active; . = no result shown. A selection: hits, their analogues and other compounds. The true share with any hit is near 2.3%.

SMILES	C diff growth	Pf Dd2 inh
Cc1noc(C)c1S(=O)(=O)N(C)C[C@@H]1OCCCC[C@@H](C)Oc2ccc(NC(=O)Nc3cccc4ccccc34)cc2C(=O)N([C@H](C)CO)C[C@H]1C	-4	-82*
CN1C(=O)c2cc(NC(=O)c3cccs3)ccc2OC[C@@H]2O[C@H](CC(=O)NCC3CC3)CC[C@H]21	3	-31
COc1ccccc1-c1ccc([C@@H]2[C@@H](C#N)N(C(=O)C3CCCCC3)[C@@H]2CO)cc1	2	-20
CCNC(=O)c1cc2c(c(-c3cccc(-c4ccccc4F)c3)n1)[C@@H](CCO)N(C(=O)CC1CC1)C2	66	-77
O=S(=O)(N[C@H]1CC[C@@H](CCn2cc(-c3ccccn3)nn2)O[C@H]1CO)c1cccc(Cl)c1	.	-14
COc1ccc(CN(C)C[C@H]2OCCCC[C@H](C)Oc3ccc(NC(=O)Nc4c(C)noc4C)cc3C(=O)N([C@H](C)CO)C[C@@H]2C)cc1	1	-44
C[C@@H]1CN([C@H](C)CO)C(=O)c2cccc(NS(=O)(=O)c3ccc(F)cc3)c2O[C@@H]1CN(C)Cc1ccc(C(=O)Nc2ccccc2N)cc1	9	-86*
O=C(C[C@H]1CC[C@H](NC(=O)c2cccc(F)c2)[C@H](CO)O1)NCc1ccc(Oc2ccccc2)cc1	-9	24
COc1ccccc1-c1ccc2c(c1)O[C@@H](CN(C)CC1CC1)[C@H](C)CN([C@@H](C)CO)S2(=O)=O	.	-46
CCC(=O)N1C[C@H](C)[C@H](OC)CN(C)C(=O)c2cc(NC(=O)NC(C)C)ccc2OC[C@H]1C	-2	24
C[C@H](CO)N1C[C@H](C)[C@H](CN(C)S(=O)(=O)c2ccc(Cl)cc2)Oc2c(NC(=O)CCCCCC(=O)Nc3ccccc3N)cccc2C1=O	-3	-81*
COc1cccc(NC(=O)N(C)C[C@H]2Oc3cc(C#Cc4ccncc4)ccc3S(=O)(=O)N([C@@H](C)CO)C[C@H]2C)c1	-3	-31
O=C(C[C@H]1CC[C@@H]2[C@H](COC[C@@H](O)CN2C(=O)Nc2cc(Cl)cc(Cl)c2)O1)N1CCOCC1	55	.
Cc1ccc(S(=O)(=O)N(C)C[C@H]2Oc3cc(C#Cc4ccncc4)ccc3S(=O)(=O)N([C@@H](C)CO)C[C@H]2C)cc1	-2	-82*
C[C@H]1CN([C@@H](C)CO)C(=O)c2cc(NC(=O)Nc3ccccc3)ccc2O[C@@H]1CN(C)C(=O)Nc1ccc2c(c1)OCO2	13	14
C[C@@H]1CN([C@H](C)CO)C(=O)c2c(c3ccccc3n2C)-c2ccccc2CO[C@H]1CN(C)S(=O)(=O)c1cccc(F)c1	0	-63
C[C@H]1CN([C@@H](C)CO)C(=O)c2ccccc2-c2ccccc2CO[C@H]1CN(C)Cc1ccc(O)cc1	.	5
CCCN(C)C[C@H]1OCCCC[C@H](C)Oc2ccc(NS(=O)(=O)c3ccc(C)cc3)cc2C(=O)N([C@H](C)CO)C[C@H]1C	8	-86*
C[C@@H]1CCCCO[C@H](CN(C)Cc2ccc(Cl)c(Cl)c2)[C@@H](C)CN([C@H](C)CO)C(=O)c2cc(NC(=O)CCCCCC(=O)Nc3ccccc3N)ccc2O1	1	-90*
COc1ccc2c3c([nH]c2c1)[C@@H](CO)N(C)CC31CCN(S(=O)(=O)c2cccc(F)c2)CC1	-3	-56
C[C@@H]1CCCCO[C@@H](CN(C)S(=O)(=O)c2ccccc2)[C@H](C)CN([C@@H](C)CO)C(=O)c2cc(NC(=O)Nc3ccccc3)ccc2O1	.	-28
Cc1noc(C)c1S(=O)(=O)Nc1ccc2c(c1)C(=O)N([C@H](C)CO)C[C@H](C)[C@H](CN(C)Cc1ccc3c(c1)OCO3)OCCCC[C@H](C)O2	0	-53
C[C@@H]1CCCCO[C@H](CN(C)C(=O)Nc2ccc(C(F)(F)F)cc2)[C@@H](C)CN([C@@H](C)CO)C(=O)c2cc(NC(=O)c3ccncc3)ccc2O1	3	-63
C[C@@H]1CN([C@H](C)CO)C(=O)c2cccc(NC(=O)Nc3cccc4ccccc34)c2O[C@@H]1CN(C)C(=O)NC1CCCCC1	48	-77
C[C@H]1CN([C@@H](C)CO)C(=O)c2cc(C#CC(C)(C)O)cnc2O[C@H]1CN(C)C(=O)C1CCCCC1	0	29
SMILES	C diff growth	Pf Dd2 inh
C[C@@H]1CN([C@H](C)CO)C(=O)c2c(c3ccccc3n2C)-c2ccccc2CO[C@@H]1CN(C)Cc1ccc(C(F)(F)F)cc1	15	-62
C[C@@H]1CCCCO[C@@H](CN(C)Cc2ccc(C(=O)Nc3ccccc3N)cc2)[C@@H](C)CN([C@H](C)CO)C(=O)c2cc(NC(=O)Cc3ccccc3)ccc2O1	2	-84*
C[C@H](O)C#Cc1cnc2c(c1)C(=O)N([C@@H](C)CO)C[C@H](C)[C@@H](CN(C)C(=O)c1ccc(F)cc1)O2	1	2
O=C(c1cccnc1)N1CC[C@@H]2[C@H](CO)Nc3ccc(C#Cc4cccnc4)cc3[C@@H]21	-13	-64
COc1ccc(NC(=O)N(C)C[C@@H]2Oc3ccc(NC(=O)Nc4cccc5ccccc45)cc3C(=O)N([C@@H](C)CO)C[C@H]2C)cc1	-5	-1
Cc1ccccc1S(=O)(=O)N1[C@H](CO)[C@@H](c2ccc(C#CC3CCCCC3)cc2)[C@@H]1C#N	5	-83*
C[C@H](CO)N1C[C@H](C)[C@H](CN(C)C(=O)c2cc(Cl)cc(Cl)c2)OCc2ccccc2-c2c(n(C)c3ccccc23)C1=O	1	-87*
O=C(NCC1CCCCC1)[C@@H]1[C@@H](CO)[C@@H]2Cn3c(ccc(-c4cccnc4)c3=O)[C@H]1N2	-5	21
CCCNC(=O)[C@H]1[C@H](CO)[C@H]2Cn3c(ccc(C4=CCCC4)c3=O)[C@@H]1N2S(C)(=O)=O	-9	10
COc1ccc2c3c(n(C)c2c1)[C@H](CO)N(C(=O)Cc1ccccn1)CC31CCN(Cc2ccccn2)CC1	4	-38
CCC(=O)N[C@H]1C=C[C@H](CC(=O)NCc2ccc(OC)cc2)O[C@@H]1CO	.	0
COc1ccc(NC(=O)N(C)C[C@H]2OCCCC[C@@H](C)Oc3ccc(N(C)C)cc3C(=O)N([C@@H](C)CO)C[C@H]2C)cc1	-5	-83*
C[C@H](CO)N1C[C@H](C)[C@@H](CN(C)C(=O)N[C@H](C)c2ccccc2)OCc2ccccc2-c2c(n(C)c3ccccc23)C1=O	12	-82*
C[C@@H]1CCCCO[C@H](CN(C)CC2CCCCC2)[C@H](C)CN([C@H](C)CO)C(=O)c2cc(NC(=O)Nc3ccc(C(F)(F)F)cc3)ccc2O1	-103*	-78
COc1ccccc1C#Cc1ccc([C@@H]2[C@@H](CO)N(C(=O)C3CCCC3)[C@H]2C#N)cc1	16	-88*
CCC(=O)N[C@H]1C=C[C@H](CC(=O)NCC2CCCCC2)O[C@@H]1CO	.	-88*
Cc1ccc(S(=O)(=O)Nc2ccc3c(c2)C(=O)N([C@@H](C)CO)C[C@@H](C)[C@@H](CN(C)S(=O)(=O)c2ccc(C)cc2)OCCCC[C@H](C)O3)cc1	.	-86*
CC(C)NC(=O)Nc1ccc2c(c1)CC(=O)N([C@@H](C)CO)C[C@H](C)[C@H](CN(C)S(=O)(=O)c1ccc(F)cc1)O2	-1	5

Assay outcomes deposited in PubChem by Broad Institute.
